This is a sample that favours compounds with a hit; in the whole collection about 3.9% have one here.
D1 ag: Allosteric Agonists of the Human D1 Dopamine Receptor: qHTS | AID 504660, 2011 | HEK293 T-REx D1 cells, calcium flux, agonist mode | hit rate 1% among 360,000 | D(1A) dopamine receptor (Homo sapiens), P21728 | activation, % at 2 µM; in the data active = activation above about 30%; also: 0% is about no effect
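Agonism was scored from calcium flux recorded over 180 s (1 read/s) after pintool compound addition, following a 10-cycle baseline. Cells were inducible force-coupled HEK293 TREx D1, plated overnight at 30 C and loaded with no-wash calcium dye.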
D1 antag: Antagonist of Human D 1 Dopamine Receptor: qHTS. D(1A) dopamine receptor (Homo sapiens), P21728. HEK293 TREx D1 cells, calcium flux, dopamine EC80; stronger effect = lower value. activity change, negative = inhibition, % at 10 µM. hit rate 3.2% among 360,000. AID 504652, 2011; in the data active = activity change below about -30%; also: % is scaled to controls: 0 for no effect and ±100 for the full control effect
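Calcium flux readout: force-coupled, inducible Hek293 Trex D1 line, cells induced overnight at 30 C with tetracycline, dye-loaded 30–90 min at RT. Antagonism scored against EC80 dopamine challenge given 180 s after compound.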
D1 potentiator: Potentiators of Human D1 Dopamine Receptor: qHTS. HEK293 TREx D1 cells, calcium flux, dopamine EC20 potentiation. AID 504651, 2011. D(1A) dopamine receptor (Homo sapiens), P21728. potentiation, % at 10 µM. hit rate 0.036% among 360,000; in the data active = potentiation above about 30%; also: 0% is about no effect
GALK inhibitor: qHTS Assay for Inhibitors of Human Galactokinase (GALK); hit rate 0.007% among 270,000; AID 1868, 2009; Potency, µM (doses to about 57.5 µM), for the others: top-dose activity change, negative = inhibition, actives largely listed as inhibitors; Purified GALK, Kinase-Glo residual ATP luminescence; P51570; also: potency is read from the fitted curve at half-maximal effect; % is scaled to controls: 0 for no effect and ±100 for the full control effect
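The enzyme phosphorylates galactose (100 uM) using ATP (35 uM); inhibition is detected as higher residual ATP, quantified by bioluminescence after 1 h reaction at room temperature, pH 8.0.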
Eya2 inh: qHTS Assay for Inhibitors of the Phosphatase Activity of Eya2 | Protein phosphatase EYA2 (Homo sapiens), O00167 | recombinant Eya2, OMFP fluorescence dephosphorylation (OMFP is methylfluorescein phosphate) | Potency, µM (doses to about 76.9 µM), inactives show top-dose activity, negative = inhibition, usual class: inhibitors | hit rate 0.006% among 330,000; also: potency is read from the fitted curve at half-maximal effect; % is scaled to controls: 0 for no effect and ±100 for the full control effect
Target sequence (O00167 whole entry, looked up): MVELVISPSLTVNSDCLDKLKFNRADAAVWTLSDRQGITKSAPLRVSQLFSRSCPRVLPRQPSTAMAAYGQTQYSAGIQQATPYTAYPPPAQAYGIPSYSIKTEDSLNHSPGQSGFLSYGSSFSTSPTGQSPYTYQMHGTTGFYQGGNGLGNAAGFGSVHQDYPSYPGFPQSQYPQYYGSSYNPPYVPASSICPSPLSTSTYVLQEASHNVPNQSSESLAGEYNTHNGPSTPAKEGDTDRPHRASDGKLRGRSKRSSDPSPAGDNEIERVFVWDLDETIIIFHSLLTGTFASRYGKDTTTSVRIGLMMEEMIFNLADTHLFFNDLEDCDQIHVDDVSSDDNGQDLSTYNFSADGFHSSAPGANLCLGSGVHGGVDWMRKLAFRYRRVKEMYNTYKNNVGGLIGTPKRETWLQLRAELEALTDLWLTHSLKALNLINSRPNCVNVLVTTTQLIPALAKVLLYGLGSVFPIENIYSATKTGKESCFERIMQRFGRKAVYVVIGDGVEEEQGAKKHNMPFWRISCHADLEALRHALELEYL
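Eya2 (0.2 uM) preincubated 10 min at ambient with compound, then OMFP substrate added at 50 uM; 10 min reaction in 50 mM HEPES pH 7.5, 50 mM NaCl, 5 uM MgCl2, 0.05% BSA, 1 mM DTT. Fluorescence read at Ex 485/Em 525 nm.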
USP2a block: qHTS Assay for Inhibitors of Ubiquitin-specific Protease USP2a Using CHOP2 as the Reporter; Ubiquitin carboxyl-terminal hydrolase 2 (Homo sapiens), O75604; USP2 core, Ub-CHOP2 coupled fluorogenic reporter, 485/531; Potency, µM (series often up to 38.3 µM), without a hit: at the highest dose activity change, negative = inhibition, actives largely listed as inhibitors; hit rate 0.01% among 330,000;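 also: potency is read from the fitted curve at half-maximal effect; plate controls were DMSO wells for no effect and full inhibition by NEM control for full effect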
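Deubiquitinase activity read as fluorescence (485/531 nm) after Ub-CHOP2 cleavage activates the enterokinase reporter on its substrate; USP2 core 10nM, Ub-CHOP2 and substrate 25nM each, 30min compound preincubation then 60min RT; data normalized to NEM, curves fitted.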
Starred values were filed as active, the others as inactive; . = no result shown. Unless noted, calls follow the shape of the dose curve; as a rule, active = well fitted inhibition curve with a large enough effect; inconclusive = small, poorly fitted or top-dose-only effect, or effect the other way; inactive = flat fitted curve, though single readings scatter.

SMILES	D1 ag	D1 antag	D1 potentiator	GALK inhibitor	Eya2 inh	USP2a block
O=C(COc1ccccc1)N1CCN(C(=O)c2cccs2)CC1	1	-3	-4	5%	-5%	1%
O=C(CSc1nccc(-c2cccs2)n1)Nc1cccc(Cl)c1	6	-6	-2	-4%	11%	-1%
Cc1ccc(N2C(=O)CSC23C(=O)N(CC(=O)Nc2ccccc2F)c2ccccc23)cc1C (configuration not stated)	9	-32*	-4	.	.	.
CC(C)c1ccc(OCC(O)CN2CCN(c3ccccc3)CC2)cc1 (configuration not stated)	14	-11	-6	-2%	-9%	-1%
COc1ccc(OCc2cc(C(=O)N(C)CCC3CCOCC3)no2)c(Cl)c1	7	-41*	-8	0%	5%	0%
CN(C)C(=O)c1ccc(S(=O)(=O)NCc2ccccc2Cl)s1	2	-18	0	.	.	.
COc1ccc(N(Cc2ccccc2)S(=O)(=O)c2ccc(C)cc2)cc1	15	-30*	-7	10%	-2%	2%
COc1ccc(CCC(=O)Nc2ccc(OC)c(S(=O)(=O)N3CCCCC3)c2)cc1OC	-1	3	-5	.	-22%	0%
Cc1ccccc1OCc1n(CC(=O)OC2CC(C)CCC2C(C)C)c2ccccc2[n+]1C (configuration not stated)	11	0	-5	2%	6%	8%
COc1ccc(NC(=O)c2cn(CC(C)C)c(=O)c3cc(OC)c(OC)cc23)cc1Cl	1	-15	1	.	.	.
Cc1ccccc1NC(=O)Cc1nc(COC(=O)c2ccc(S(C)(=O)=O)c([N+](=O)[O-])c2)cs1	5	-36*	-8	.	21%	-1%
CC1CCC(N2CC(=O)N(C3CCCCC3)C(c3ccc(F)cc3)C2=O)CC1 (configuration not stated)	0	33	-2	.	.	.
CC(C)c1ccc(S(=O)(=O)N2CCN(CCC(=O)Nc3ccc(N(C)C)cc3)CC2)cc1	0	-81*	-2	0%	-39%	-2%
COc1ccc(NS(=O)(=O)c2cccc(NC(=O)c3cnccn3)c2)cc1Br	7	-31*	-3	-1%	9%	1%
CC(=O)c1c(C)[nH]c(C(=O)Nc2cccc3ccccc23)c1C	10	-33*	-10	6%	4%	-1%
COc1ccc(C(=O)NCCSCc2ccccc2)cc1OC	5	-9	-1	1%	-14%	0%
Cc1ccccc1CCNCc1c(C(=O)O)c(C)n(Cc2c(F)cccc2Cl)c1C	-2	8	-2	.	.	.
Cc1ccc(S(=O)(=O)/N=C2/NC(=O)/C(=C/c3cc([N+](=O)[O-])ccc3O)S2)cc1	218*	34	0	-17%	18%	-2%
COc1ccc(NCc2nc3ccccc3n2CCOc2ccccc2C)cc1	-1	-10	0	.	.	.
COc1ccc2c(CC(=O)Nc3cccc(S(=O)(=O)N4CCOCC4)c3)coc2c1	1	-87*	-11	0%	-1%	1%
O=C(O[C@@H]1Cc2c(O)cc(O)cc2O[C@@H]1c1cc(O)c(O)c(O)c1)c1cc(O)c(O)c(O)c1	1	2	-1	10µM*	1%	0%
Cc1ccc(C2=NN(CCC(=O)NCCc3cccc(C)c3)C(=O)CC2)cc1	1	5	-5	.	.	.
Cc1cccc(N2CCN(S(=O)(=O)c3ccc4oc(=O)c5ncn(C)c5c4c3)CC2C)c1 (configuration not stated)	0	1	1	.	.	.
Cc1ccc(/C=C/C(=O)c2c(C)nc3ccccn23)cc1	-1	-71*	-1	1%	-42%	0%
O=C(CSc1ccc(Cl)cc1)N/N=C/c1ccc([N+](=O)[O-])o1	9	-34*	-11	-5%	-6%	3%

Assay outcomes deposited in PubChem by National Center for Advancing Translational Sciences (NCATS).
